# TDP1 cell CPT: qHTS for Inhibitors of human tyrosyl-DNA phosphodiesterase 1 (TDP1): qHTS in cells in presence of CPT; AID 686979, 2013; 420,000 tested, 12% active; Potency, µM (series often up to 46.2 µM), inactives show at the top dose activity change, negative = growth inhibition, most hits filed as inhibitors; chicken DT40 Tdp1-/-;hTDP1 cells + 20 nM CPT, ATP luminescence, 48 h; also: potency is read from the fitted curve at half-maximal effect; % is scaled to controls: 0 for no effect and ±100 for the full control effect; nearly all actives have a fitted effect of over 55% in size
#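 Chicken DT40 Tdp1-/- cells stably complemented with human TDP1 were seeded at 400 cells/well in medium containing 20 nM camptothecin, exposed to pin-transferred compounds, and grown at 37 °C for at least 48 hr. Viability was read as ATP luminescence.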
# TGFb inhibitor: qHTS for Inhibitors of TGF-b; Potency, µM (series often up to 46.1 µM), for the others: top-dose activity, negative = inhibition, usual class: inhibitors; 410,000 tested, 1.2% active; HepG2 CAGA-GFP TGF-b/SMAD3 reporter, GFP fluorescence, 18 h; TGF-beta stimulated, 500 pg/mL final; also: potency is read from the fitted curve at half-maximal effect; % is scaled to controls: 0 for no effect and ±100 for the full control effect; nearly all actives have a fitted effect of over 65% in size
#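 HEPG2 CAGA-GFP, 1000 cells/well; 2 h settle, 37 C; cpd via pin tool; TGF-b 500 pg/mL final; 18 h, 37 C; GFP imaging ex488/em500-530; %Activity normalised to -TGF-b and +DMSO controls; CRC fit, curve class.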
# DT40 TDP1 no CPT: qHTS for Inhibitors of human tyrosyl-DNA phosphodiesterase 1 (TDP1): qHTS in cells in absence of CPT. AID 686978, 2013. 420,000 tested, 15% active. DT40 Tdp1-/- hTDP1 cells, no CPT, ATP luminescence, 48 h. Potency, µM (top dose mostly 46.2 µM), without a hit: at the highest dose activity change, negative = growth inhibition, actives largely listed as inhibitors; also: potency is read from the fitted curve at half-maximal effect; % is scaled to controls: 0 for no effect and ±100 for the full control effect; nearly all actives have a fitted effect of over 55% in size
#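 No-CPT arm: Tdp1-/-;hTDP1 DT40 cells (400/well) plus compounds, incubated ≥48 hr at 37 °C. Readout CellTiter-Glo luminescence.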
# IL-1B inflam inh: qHTS for Inhibitors of Inflammasome Signaling: IL-1-beta AlphaLISA Primary Screen; 360,000 tested, 4.7% active; AID 743279, 2014; activity change, % at 57.5 µM; THP-1 LPS/ATP IL-1B secretion, AlphaLISA, 16 h; stronger effect = lower value; in the data active = activity change below about -50%; inconclusive = mostly about -30% to -49%; also: % is scaled to controls: 0 for no effect and ±100 for the full control effect
#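 THP-1 cells pretreated 1 hr with compounds (up to 57.5 uM final), then stimulated with LPS (250 ng/mL final) plus ATP (1.25 mM final); secreted IL-1B measured by AlphaLISA after 16 hr, decreased signal indicating inhibition.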
# HepG2 tox: qHTS for Inhibitors of TGF-b: Cytotox Counterscreen; HepG2 CAGA-GFP viability, ATP luminescence, 18 h; Potency, µM (highest dose often 46.1 µM), without a hit: at the highest dose activity change, negative = cytotoxicity, actives largely listed as cytotoxic; 410,000 tested, 0.76% active; AID 588856, 2011; also: potency is read from the fitted curve at half-maximal effect
#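 CellTiter-Glo luminescence gave cytotoxicity after 18 hours at 37 degrees C. The cells were HepG2 CAGA-GFP in 1% FBS DMEM, stimulated with 500 pg/mL TGF-beta after compound addition. %Activity was normalised to no-cell wells (complete cell-killing) and DMSO (no toxicity), and curves were fitted and classified.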
# TDP1 block: qHTS Assay for Inhibitors of Tyrosyl-DNA Phosphodiesterase (TDP1). recombinant TDP1, AlphaScreen DNA substrate cleavage. Potency, µM (doses to about 130 µM), for inactives: at the top dose activity change, negative = inhibition, actives largely listed as inhibitors. 350,000 tested, 0.28% active; also: potency is read from the fitted curve at half-maximal effect; % is scaled to controls: 0 for no effect and ±100 for the full control effect; nearly all actives have a fitted effect of over 40% in size
# Target sequence (Q9NUW8 whole entry, looked up): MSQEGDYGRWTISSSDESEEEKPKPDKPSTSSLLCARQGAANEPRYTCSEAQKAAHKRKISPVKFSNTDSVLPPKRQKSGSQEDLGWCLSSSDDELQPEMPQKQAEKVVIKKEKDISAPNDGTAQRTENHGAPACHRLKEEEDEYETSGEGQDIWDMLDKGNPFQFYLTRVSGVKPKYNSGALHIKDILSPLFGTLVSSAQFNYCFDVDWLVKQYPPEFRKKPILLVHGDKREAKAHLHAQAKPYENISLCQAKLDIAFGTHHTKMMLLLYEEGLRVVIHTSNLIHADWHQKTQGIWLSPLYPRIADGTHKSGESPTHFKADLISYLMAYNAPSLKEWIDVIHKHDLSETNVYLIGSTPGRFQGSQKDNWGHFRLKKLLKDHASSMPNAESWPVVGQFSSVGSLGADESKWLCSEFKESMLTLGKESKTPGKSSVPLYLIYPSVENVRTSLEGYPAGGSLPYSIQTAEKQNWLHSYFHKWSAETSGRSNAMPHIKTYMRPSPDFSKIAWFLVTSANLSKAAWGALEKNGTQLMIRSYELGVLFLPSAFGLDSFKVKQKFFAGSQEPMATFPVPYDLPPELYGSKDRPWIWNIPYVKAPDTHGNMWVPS
#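 Tdp1 1 nM final; 15 min RT w/ cpd; substrate 15 nM, 5 min; beads 10 ug/ml, 10 min; AlphaScreen read. Neg ctrl: no enzyme.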
# * marks the source's active call; other numbers are inactive results; ? = inconclusive; . = no result shown; [ ] = dose if it differs, or a comment. Sampled rows, rich in hits. Any-hit rate of the full collection: about 18%. Unless noted, calls follow the shape of the dose curve; as a rule, active = well fitted curve in the direction sought with a large enough effect; inconclusive = small, poorly fitted or top-dose-only effect, or another doubt; inactive = no such curve, though single readings can be large; an effect the other way counts as inactive or inconclusive.
SMILES,TDP1 cell CPT,TGFb inhibitor,DT40 TDP1 no CPT,IL-1B inflam inh,HepG2 tox,TDP1 block
Cc1ccc(NC(=O)c2cc(S(=O)(=O)NCCc3ccc(Cl)cc3)ccc2F)cc1,?,?,13µM*,.,-79.2%,7.8%
Cc1ccc(Oc2ccc(C(=O)NCc3ccncc3)cc2)cc1,?,-15.2%,23.1µM*,-51.1*,3.2%,3.6%
CCCOc1ccc(/C=C2/C(=O)ON=C2C)cc1Cl,18.4µM*,-26.6%,?,0.0,-4.8%,.
O=C(O)COCC(=O)N1CCCN(c2ccc(C(F)(F)F)cn2)CC1,-4.9%,-0.3%,-3.1%,19.7,-3.8%,.
CC(C)(C)n1nnnc1C(c1ccc(Cl)cc1)N1CCCc2ccccc21 (stereo not given),?,?,14.6µM*,29.2,2.9%,2.1%
CCN(C(=O)c1c(C)oc2ncn(CC(C)C)c(=O)c12)c1cccc(Cl)c1,?,-8.2%,?,.,-14.4%,4.2%
CN(C)c1cccc(-c2cc(Nc3ccc(C(C)(C)C)cc3)ncn2)c1,20.6µM*,3.0%,?,-0.5,-26.7%,.
Cc1cc(C)c2nc(-c3ccccn3)cc(C(=O)Nc3ccc(S(=O)(=O)Nc4onc(C)c4C)cc3)c2c1,10.6%,-5.2%,?,3.5,0.5%,39.8µM*
CCNC(=O)/C=C1\NC(C)(C)Cc2c1ccc1ccccc21,?,-18.2%,20.6µM*,?,-25.9%,-5.6%
CC(C)C[C@@H](CC(=O)N[C@H](CC(=O)N[C@@H]1CCNC[C@H]1C(=O)N[C@H](CC(=O)N[C@@H](CCC(=O)O)CC(=O)O)CC(C)C)C(C)C)NC(=O)[C@@H]1CNCC[C@H]1N,.,.,.,.,.,3.7%
CCCN1C(=O)SC(CC(=O)Nc2ccc(C)cc2)C1=O (stereo not given),18.4µM*,-2.3%,?,-1.1,2.3%,-7.3%
COc1ccc(CCNC(=O)CN2C(=O)c3ccccc3S2(=O)=O)cc1,2.9%,-1.8%,-0.2%,-3.2,-1.5%,2.5%
COc1ccccc1C(=O)O[C@H]1[C@H](Cc2ccccc2)NS(=O)(=O)[C@H]2C[C@@H]3C=C[C@]12O3,-27.9%,10.5%,6.7%,-4.0,19.2%,0.7%
C=CCSC1=NC(=O)/C(=C/c2cccs2)S1,?,34.9%,?,-100.2*,-13.9%,3.2%
CN(CCCNC(=O)c1nn(C)c2c1CS(=O)(=O)c1ccccc1-2)Cc1ccccc1,-11.9%,3.4%,13.7%,-14.4,0.6%,0.8%
COc1ccc(/C=C2\SC(=S)N(CCCC(=O)N3CCOCC3)C2=O)cc1OC,2.4%,-11.8%,?,6.6,-98.8%,4.9%
COC(=O)CSc1nc(N)c2c3c(sc2n1)C(c1ccccc1)SC(c1ccccc1)C3 (stereo not given),4.11µM*,2.8%,2.59µM*,-99.7*,-7.0%,8.5%
CC(=O)c1cccc(NC(=O)CCc2nnc3ccc(N4CCOCC4)nn23)c1,0.1%,0.9%,0.1%,16.6,2.7%,7.7%
C/C(=N/NC(=O)Cc1cccs1)c1ccco1,?,-3.6%,23.1µM*,-1.5,-28.2%,-5.1%
Cc1ccc(NC(=O)CN2C(=O)NC3(CCc4ccccc43)C2=O)cc1Cl (stereo not given),-24.9%,-7.6%,25.9µM*,0.7,14.0%,2.3%
CCOC(=O)C1CCCN(c2nc(C)nc3c2oc2ccccc23)C1 (stereo not given),14.6µM*,4.6%,20.6µM*,8.5,-7.2%,-2.1%
COc1cc(Br)c(C[N+]2(CCOCCC3CCC4CC3C4(C)C)CCOCC2)cc1OC (stereo not given),1.88µM*,.,1.88µM*,.,.,.
CC(C)(C)c1ccc(OCCSc2nc(-c3cccs3)nc3cc(=O)[nH]n23)cc1,18.4µM*,-6.8%,?,.,-4.4%,5.3%
